# Screening results: PubChem, National Center for Advancing Translational Sciences (NCATS)
# mIDH1 inhibitor: human IDH1 R132H inhibition. O75874. IDH1-R132H enzyme, NADPH consumption, diaphorase/resazurin fluorescence. Potency, µM (titrated, usually from 76.6 µM), inactives show at the top dose activity change, negative = inhibition, most hits filed as inhibitors. hit rate 0.093% among 390,000; further: on the % scale 0 is the no-effect control and ±100 the full control effect; nearly all actives have a fitted effect of over 65% in size
# Target sequence (O75874 whole entry R132H, stated change not applied): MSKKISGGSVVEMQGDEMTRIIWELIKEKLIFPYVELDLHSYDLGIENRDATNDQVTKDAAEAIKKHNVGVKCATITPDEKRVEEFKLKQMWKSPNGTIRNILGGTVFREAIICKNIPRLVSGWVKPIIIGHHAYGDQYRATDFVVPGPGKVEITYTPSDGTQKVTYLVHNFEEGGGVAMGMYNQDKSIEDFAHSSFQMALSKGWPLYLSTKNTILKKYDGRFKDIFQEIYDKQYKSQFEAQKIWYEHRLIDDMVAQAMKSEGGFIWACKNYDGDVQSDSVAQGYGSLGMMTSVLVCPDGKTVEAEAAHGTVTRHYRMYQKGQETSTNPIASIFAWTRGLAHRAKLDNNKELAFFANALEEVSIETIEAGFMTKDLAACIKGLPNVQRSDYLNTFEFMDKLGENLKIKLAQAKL
#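 IDH1-R132H (0.5 ug/mL) preincubated 30 min with compound, then NADPH (0.016 mM) and alpha-KG (2 mM) added; 80 min at RT, pH 7.5. Remaining NADPH coupled via diaphorase/resazurin to fluorescence (540/590 nm); concentration-response curves normalized to no-enzyme control.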
# Nrf2 block: blocks Nrf2 signaling; A549 ARE-Fluc reporter, luciferase luminescence, 18-24 h; Potency, µM (series often up to 46 µM), for the others: at the highest dose activity change, negative = inhibition, actives largely listed as inhibitors; hit rate 2.1% among 360,000; AID 504444; further: on the % scale 0 is the no-effect control and ±100 the full control effect; nearly all actives have a fitted effect of over 60% in size
#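 Quantitative HTS in A549 cells stably bearing an antioxidant response element-firefly luciferase construct. Inhibition of Nrf2-driven transcription was scored by luminescence after 18-24 h of compound exposure at 37 °C.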
# Nrf2 activator: Nrf2 pathway activation | AREc32 ARE-luciferase reporter (MCF7-derived line), luminescence, 24 h | Potency, µM (doses to about 46.1 µM), for the others: at the highest dose activation, actives largely listed as activators | hit rate 0.31% among 410,000 | AID 624171; further: % of control where 0% means no effect; nearly all actives have a fitted effect of over 65% in size
#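 ARE activation measured as luciferase luminescence (Steady-Glo, 30 min RT) in AREc32_Fluc cells after 24 hr compound exposure at 37 deg C, 5% CO2; cells seeded overnight at 1000/well in OPTI-MEM, 5% FBS.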
# A549 tox: A549 cytotoxicity, counter-screen for Nrf2 inhibitors; A549 ARE-Fluc cells, CellTiter-Fluor viability, 18-24 h; Potency, µM (highest dose often 46 µM), for inactives: at the top dose activity change, negative = cytotoxicity, most hits filed as inhibitors; hit rate 0.16% among 390,000; AID 504648; further: on the % scale 0 is the no-effect control and ±100 the full control effect
#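 Cytotoxicity counterscreen: CellTiter-Fluor fluorescence was measured in A549 ARE_Fluc cells after 18-24 h of compound exposure in a concentration series. The subsequent BugLite luminescent read reports ARE-luciferase activity.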
# ELG1 repair inh: blocks ELG1-dependent DNA repair in HEK293T cells; hit rate 2.3% among 330,000; AID 504467; Potency, µM (highest dose often 46.1 µM), for the others: at the highest dose activity change, negative = inhibition, hits mostly inhibitors; HEK293T ELG1-luciferase reporter, luminescence, 16 h; DNA damage induced by 5-fluorouridine; further: on the % scale 0 is the no-effect control and ±100 the full control effect; nearly all actives have a fitted effect of over 55% in size
#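 Reporter activity after DNA damage by 5-fluorouridine is monitored. Compound-treated cells incubate 16 hr at 37 °C, then ONE-Glo is added for 30 min before luminescence reading.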
# Numbers without * were called inactive; ? = inconclusive; · = no result shown; [ ] = remark or other dose. A selection: hits, their analogues and other compounds. The true share with any hit is near 3.8%. The call rests on the fitted dose curve; in most records, active means well fitted curve in the direction sought with a large enough effect; inconclusive means small, poorly fitted or top-dose-only effect, or another doubt; inactive means no such curve, though single readings can be large; an effect the other way counts as inactive or inconclusive. Potency means the concentration at half of the fitted maximal effect.
SMILES,mIDH1 inhibitor,Nrf2 block,Nrf2 activator,A549 tox,ELG1 repair inh
COc1cc(/C=N/Nc2ccccc2[N+](=O)[O-])cc(OC)c1O,3.7%,-20.3%,10µM*,-18.6%,1.6%
CCOc1ccc(N2CC(c3nc4ccccc4n3Cc3cccc(Cl)c3)CC2=O)cc1 (stereo not drawn),-5.0%,?,-0.4%,?,·
O=C(Nc1cccc(Br)c1)c1cccc(OC(=S)N2CCOCC2)c1,5.4%,16.4µM*,8.8%,-1.9%,14.6µM*
COc1ccc(-c2csc(NC(=O)c3ccccc3S(C)(=O)=O)n2)cc1,-0.8%,16.4µM*,2.3%,-11.0%,?
O=C(Cc1ccc(Cl)cc1)Nc1ccc(N2CCN(C(=O)c3ccco3)CC2)c(Cl)c1,8.8%,?,1.5%,-24.8%,13µM*
CCOc1ccccc1C(=O)Nc1cc2c(cc1N1CCCC1)n(CC)c(=O)n2CC,46.5µM*,0.4%,2.6%,6.3%,8.2µM*
CCOc1ccc(Oc2ccc(NS(=O)(=O)c3cc(C(=O)O)ccc3Cl)cc2)cc1,10.9%,-17.5%,-0.4%,5.0%,0.3%
CC(C)=CCC[C@H](C)CC1Cc2[nH]c(=S)[nH]c(=O)c2C(c2ccc(Cl)cc2)O1 (stereo partly drawn),·,·,2.0%,·,·
COC(=O)c1c(C)[nH]c(C(=O)OCC(=O)c2c(N)n(CC(C)C)c(=O)n(C)c2=O)c1C,-3.9%,14.6µM*,5.1%,-14.0%,16.4µM*
Cc1ccc(-c2nn(C)c(=O)c3ccccc23)cc1CNC(=O)c1ccccc1,21.1%,?,5.9%,0.6%,16.4µM*
COC(=O)c1sc(C(C)(C)C)cc1CS(=O)(=O)c1ccccn1,-4.2%,9.9%,-0.9%,19.3%,16.4µM*
COc1ccc(C(C(=O)NC2CCCC2)N(C(=O)c2snc(C(N)=O)c2N)c2cccc(O)c2)cc1 (stereo not drawn),8.7%,-0.9%,0.5%,-1.0%,16.4µM*
Cc1ccc(-n2nc(C)c3c(C(=O)Nc4ccc(C)cc4Cl)cc(C)nc32)cc1,0.0%,28.1%,-0.1%,4.9%,·
Cc1ccc(CNc2cc(C)nc3nc(-c4cccc(C)c4)nn23)cc1,7.8%,·,3.7%,-3.6%,·
CCN(CC)S(=O)(=O)c1nnc(NC(=O)COc2ccccc2)s1,12.6%,?,0.7%,9.2%,·
Cc1cc(NC(=O)Nc2cc(Cl)sc2Cl)no1,-8.5%,-24.1%,3.16µM*,1.7%,0.4%
CN(Cc1ccc(C(C)(C)C)cc1)C(=O)C1CCN(C(=O)Nc2ccccc2)CC1,2.2%,20.6µM*,2.3%,-16.0%,?
COc1ccc2c(c1)c1nnc(SC)nc1n2Cc1ccccc1,·,15.7%,·,8.1%,·
CC(C)(C)c1ccc2c(c1)OC(C(=O)N/N=C\c1ccc[nH]1)CO2 (stereo not drawn),-10.0%,5.8µM*,4.4%,8.2µM*,-7.2%
COc1cccc(C(=O)CC2(O)C(=O)N(Cc3ccccc3)c3ccccc32)c1 (stereo not drawn),-3.5%,-9.4%,6.0%,-4.1%,·
O=C(Cc1cccc(NC(=O)C2CCN(C(=O)CCc3ccccc3)CC2)c1)Nc1cccc(C(=O)N2CCCCC2)c1,-3.0%,-23.0%,3.2%,3.2%,·
Cc1cccc(NC(=O)C(=O)NNC(=O)c2ccc(C(C)(C)C)cc2)c1,-1.6%,?,2.3%,6.51µM*,3.2%
COc1cc(/C=C2\SC(=O)N(c3ccc(Cl)cc3)C2=O)cc([N+](=O)[O-])c1O,0.0%,?,-0.6%,16.4µM*,-18.0%
Cc1cc(C)c(NC(=O)CSc2n[nH]c(-c3ccccc3Cl)n2)c(C)c1,1.5%,·,0.0%,-11.5%,·
COc1ccc(C)cc1NC(=O)CSc1nnc(COc2ccc(Cl)cc2)n1Cc1ccco1,-2.0%,?,6.8%,-20.0%,-18.3%
SMILES,mIDH1 inhibitor,Nrf2 block,Nrf2 activator,A549 tox,ELG1 repair inh
CCOc1ccc(N(CC)S(=O)(=O)c2cc(Br)cc3c2N(C(C)=O)C(C)C3)cc1 (stereo not drawn),-5.5%,?,0.6%,-9.0%,·
Cc1cc(C)cc(NC(=O)NCCc2c(C)nn(C)c2C)c1,-12.8%,·,0.4%,6.1%,·
O=C(c1ccccc1)c1c(-c2ccccc2)[nH]n(-c2ccccc2)c(=O)c1=O,-0.5%,?,0.2%,-2.3%,·
N#CC1(C#N)CC(C=O)=C(N)C1(C#N)CC(=O)C12CC3CC(CC(C3)C1)C2 (stereo not drawn),1.8%,?,?,-14.5%,16.4µM*
CCN(CC(=O)Nc1sc2c(c1C#N)CCC(C)C2)Cc1nc2ccccc2c(=O)[nH]1 (stereo not drawn),0.0%,?,2.8%,0.1%,13µM*
COc1cccc2c(=O)cc(C)n(CC(=O)Nc3ccc(C)c(C)c3)c12,3.0%,?,1.8%,-9.3%,?
COc1ccc(CCNC(=O)Cc2c(C)c3cc4c(C)coc4c(C)c3oc2=O)cc1,-7.2%,22.0%,1.1%,2.2%,·
CCCC/C=C/[C@H](c1ccccc1)[C@H](CO)Cc1ccccc1,·,15.1%,·,-11.0%,·
c1ccc(Nc2nc(NCc3ccco3)c3ccccc3n2)cc1,-7.3%,?,0.6%,-7.9%,9.2µM*
COc1ccccc1CNc1ccc(-c2nc(C)no2)cc1[N+](=O)[O-],1.5%,-68.9%,0.2%,-16.6%,·
CCCOc1ccccc1-c1nc(SCC(=O)c2ccccc2)n[nH]1,19.9%,?,4.8%,1.4%,·
Cc1cc(C)c2nc(NC(=O)c3ccc4c(=O)n5c(nc4c3)CCCCC5)sc2c1,10.2%,26.5%,-1.3%,-10.8%,10.3µM*
CCOC(=O)c1[nH]c2ccc(OC)cc2c1NC(=S)N1CCN(c2ccccc2OC)CC1,1.4%,-6.8%,2.9%,1.8%,7.31µM*
COc1cc(-c2noc(CCCC(=O)NC3CCCCC3)n2)cc(OC)c1OC,-0.2%,16.9%,-0.1%,8.4%,5.17µM*
CN1CCN(S(=O)(=O)c2cccc(C(=O)Nc3nc(-c4ccccc4)cs3)c2)CC1,1.5%,-19.2%,7.2%,14.2%,?
Cc1c(/C=N/NC(=O)CNc2ccccc2)c2ccccn2c1C(=O)c1ccncc1,-1.4%,5.2%,-0.1%,-2.0%,18.4µM*
Cn1c(COc2ccccc2)nnc1SCc1nc2ccccc2[nH]1,4.7%,?,4.3%,0.5%,-14.5%
CCN(CC)c1nc(-c2ccccn2)nc(-c2ccccc2)c1C#N,-0.5%,?,-1.2%,-17.2%,11.6µM*
